# Measured values reported in article PMC8384837, “Expanding the binding specificity for RNA recognition by a PUF domain”.
# What was measured:
# Assay in all cases: yeast three-hybrid, YBZ-1, SC-Leu-His + 0.5 mM 3-AT, 4 days
# Conditions in all cases: tags: N-Gal4 AD-HA kept; label: inside an RPR1-promoter hybrid RNA with tandem MS2 sites; ssRNA
# PUM1 PUF domain R7-QPK = PUM1 PUF domain R7-QPK (Homo sapiens, UniProt Q14671 828-1176, S1079Q;N1080P;E1083K)
# Procedure, shortened: (§1)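 Sequencing with Illumina followed PCR amplification of the repeat regions from transformants grown four days on SC-Leu (input) or SC-Leu-His + 0.5 mM 3-AT (selection). The transformants were strain YBZ-1 with a LexA–MS2 coat fusion and a HIS3 reporter, carrying Pumilio-1 PUF domain libraries and matching RNA elements. The interaction score is the log change in variant frequency from input to selection, computed in log2 with a pseudocount of 1 for absent variants.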
# PUM1 PUF domain R3-SRR = PUM1 PUF domain R3-SRR (Homo sapiens, UniProt Q14671 828-1176, C935S;Q939R)
# Procedure, shortened: as §1
# PUM1 PUF domain R4-CPV = PUM1 PUF domain R4-CPV (Homo sapiens, UniProt Q14671 828-1176, N971C;H972P;Q975V)
# Procedure, shortened: as §1
# PUM1 PUF domain R1-RLS = PUM1 PUF domain R1-RLS (Homo sapiens, UniProt Q14671 828-1176, S863R;R864L;Q867S)
# Procedure, shortened: as §1
# PUM1 PUF domain R4-NNA = PUM1 PUF domain R4-NNA (Homo sapiens, UniProt Q14671 828-1176, H972N;Q975A)
# Procedure, shortened: as §1
# PUM1 PUF domain R5-KQR = PUM1 PUF domain R5-KQR (Homo sapiens, UniProt Q14671 828-1176, C1007K;R1008Q;Q1011R)
# Procedure, shortened: as §1
# PUM1 PUF domain R5-HAD = PUM1 PUF domain R5-HAD (Homo sapiens, UniProt Q14671 828-1176, C1007H;R1008A;Q1011D)
# Procedure, shortened: as §1
# PUM1 PUF domain R5-NQR = PUM1 PUF domain R5-NQR (Homo sapiens, UniProt Q14671 828-1176, C1007N;R1008Q;Q1011R)
# Procedure, shortened: as §1
# PUM1 PUF domain R5-RFV = PUM1 PUF domain R5-RFV (Homo sapiens, UniProt Q14671 828-1176, C1007R;R1008F;Q1011V)
# Procedure, shortened: as §1
sequence,measurement,setting,value
GGCUAGAACUAGUGGAUCCCCCGGCGCCCGGCGGCUCGAGCCCGGGUAAGUCUAAAUAGUCUGCAUGCCGCCGGGCGCCAUGCCUGCAGGUCGACUCUAGAAAACAUG,binding signal,PUM1 PUF domain R7-QPK,4.87 log2 enrichment (interaction score)
GGCUAGAACUAGUGGAUCCCCCGGCGCCCGGCGGCUCGAGCCCGGGUAAGUGUAAUUAGUCUGCAUGCCGCCGGGCGCCAUGCCUGCAGGUCGACUCUAGAAAACAUG,binding signal,PUM1 PUF domain R3-SRR,3.98 log2 enrichment (interaction score)
GGCUAGAACUAGUGGAUCCCCCGGCGCCCGGCGGCUCGAGCCCGGGUAAGUGUACAUAGUCUGCAUGCCGCCGGGCGCCAUGCCUGCAGGUCGACUCUAGAAAACAUG,binding signal,PUM1 PUF domain R4-CPV,1.61 log2 enrichment (interaction score)
GGCUAGAACUAGUGGAUCCCCCGGCGCCCGGCGGCUCGAGCCCGGGUAAGUGUAACUAGUCUGCAUGCCGCCGGGCGCCAUGCCUGCAGGUCGACUCUAGAAAACAUG,binding signal,PUM1 PUF domain R3-SRR,3.34 log2 enrichment (interaction score)
GGCUAGAACUAGUGGAUCCCCCGGCGCCCGGCGGCUCGAGCCCGGGUAAGUGUAAAUCGUCUGCAUGCCGCCGGGCGCCAUGCCUGCAGGUCGACUCUAGAAAACAUG,binding signal,PUM1 PUF domain R1-RLS,1.22 log2 enrichment (interaction score)
GGCUAGAACUAGUGGAUCCCCCGGCGCCCGGCGGCUCGAGCCCGGGUAAGUGUAUAUAGUCUGCAUGCCGCCGGGCGCCAUGCCUGCAGGUCGACUCUAGAAAACAUG,binding signal,PUM1 PUF domain R4-NNA,4.34 log2 enrichment (interaction score)
same,binding signal,PUM1 PUF domain R4-CPV,2.93 log2 enrichment (interaction score)
GGCUAGAACUAGUGGAUCCCCCGGCGCCCGGCGGCUCGAGCCCGGGUAAGUGUAAAUUGUCUGCAUGCCGCCGGGCGCCAUGCCUGCAGGUCGACUCUAGAAAACAUG,binding signal,PUM1 PUF domain R1-RLS,2.64 log2 enrichment (interaction score)
GGCUAGAACUAGUGGAUCCCCCGGCGCCCGGCGGCUCGAGCCCGGGUAAGUGUCAAUAGUCUGCAUGCCGCCGGGCGCCAUGCCUGCAGGUCGACUCUAGAAAACAUG,binding signal,PUM1 PUF domain R5-KQR,2.87 log2 enrichment (interaction score)
same,binding signal,PUM1 PUF domain R5-HAD,6.65 log2 enrichment (interaction score)
same,binding signal,PUM1 PUF domain R5-NQR,4.31 log2 enrichment (interaction score)
same,binding signal,PUM1 PUF domain R5-RFV,5.48 log2 enrichment (interaction score)
